The source of these data is PubChem BioAssay (Tox21).

Results filed as inconclusive are left out. The source made the active and inactive calls. The call rests on the fitted dose curve.

The nature of the experiment: qHTS assay to identify small molecule agonists of the NFkB signaling pathway - cell viability counter screen (AID 1159515). Further: nearly all actives have a fitted effect of over 55% in size. The note with it: NFkB-bla ME-180 viability, CellTiter-Glo luminescence, 5 h; series mostly up to 61 µM. The text has this:
National Center for Advancing Translational Sciences [NCATS]
NIH Chemical Genomics Center [NCGC]
U.S. Environmental Protection Agency [EPA]
National Institutes of Environmental Health Sciences [NIEHS]
National Toxicology Program [NTP]
U.S. Food and Drug Administration [FDA]
Transcription factors and their stimulated target gene expression play pivotal roles across many cellular processes including responses to environmental stimuli. Proper regulation of associated pathways is critical to maintain cell health and function. Constitutive activation of transcription factor pathways has been implicated in tumors as it may block cellular functions such as apoptosis and lead to invasion and metastasis. One important transcription factor that stimulates gene expression in response to cytokines, UV radiation, and other stimuli is nuclear factor-kappa B (NFkB). To measure activation of the NFkB pathway, the CellSensor NFkB-bla ME-180 cell line (Life Technologies, Carlsbad, CA) that stably expresses beta-lactamase reporter gene under the regulation of a NF-kB response element was used. This assay allows measurement of the NFkB pathway activity induced by compounds in a ME-180 cell line. This system quantitates NF-kB activity using a FRET-based assay system where beta-lactamase expression disrupts FRET, allowing for fluorescent measurement of activity. This cell line has been used to screen the Tox21 10K compound library and to identify compounds that induce the NFkB pathway activity. The cytotoxicity of the Tox21 compound library against the NFkB-bla ME-180 cell line was tested in parallel by measuring cell viability using the CellTiter-Glo assay in the same wells.
Tox21 Assay Protocol Summary:
NFkB-bla ME-180 cells were dispensed at 2,000 cells/6 uL of assay medium per well into black wall/clear-bottom 1536-well plates using a Multidrop Combi (ThermoFisher Scientific, Waltham, MA) dispenser. After the assay plates were incubated at 37 C and 5% CO2 for an overnight, 23 nL of compounds dissolved in DMSO, positive controls or DMSO only was transferred to the assay plate by a Pintool station (Kalypsys, San Diego, CA). The assay plates were incubated at 37 C and 5% CO2 for 5 hr. One uL of LiveBLAzer B/G FRET substrate (Life Technologies) was added using a Flying Reagent Dispenser (Aurora Discovery, San Diego, CA) and the plates were incubated at room temperature for 1.5 hr. Fluorescence intensity (405 nm excitation, 460 nm and 530 nm emissions) was measured using an Envision plate reader (PerkinElmer, Shelton, CT). For cytotoxicity, 3 ul/well of CellTiter-Glo reagent was added into the assay plates using an FRD. After 30 min incubation at room temperature, the luminescence intensity was measured using a ViewLux plate reader (PerkinElmer).
A general note: qHTS replaces the single test concentration by a dilution series.
Turning to `Cc1cccc(C#N)c1`, the result was inactive. For `ClC(Cl)Br` the value was “inactive”. As for `CC(=O)CC(c1ccc(Cl)cc1)c1c(O)c2ccccc2oc1=O` (stereo not given), the compound was called inactive.

On to `CN1CCC(O)(c2ccc(F)cc2)C(C(=O)c2ccc(F)cc2)C1` (stereo not given), for which the result was inactive. Next, `CC(C)CP(=S)(S)CC(C)C`: “inactive”; `CN1CCN(C(=O)O[C@H]2c3nccnc3C(=O)N2c2ccc(Cl)cn2)CC1`: “inactive”; `C[C@]12CC[C@H]3[C@@H](CCC4=CC(=O)CC[C@@]43C)[C@@H]1CC[C@@H]2C(=O)O`: “inactive”. Consider `O=[N+]([O-])c1ccc(CBr)cc1`, for which the call was inactive. Next, `COc1ccc2c(c1OC)CN1CCc3cc4c(cc3C1C2)OCO4` (stereo not given): “inactive”. With `CCOC(=O)C1(c2ccccc2)CCN(CCc2ccc(N)cc2)CC1`, the outcome was inactive. For the compound `CNNC`, the call was inactive.

For the compound `CC1=NNC(=O)N(/N=C/c2cccnc2)C1`, the call was inactive. As to `ClCCCN1CCN(c2cccc(Cl)c2)CC1`, the compound was called inactive. For `Cc1nnc2n1-c1sc(CCC(=O)N3CCOCC3)cc1C(c1ccccc1Cl)=NC2`, the result was inactive. Regarding `CC(C)COP(=O)(OCC(C)C)OCC(C)C`, the result was inactive. On to `COC(C)(C)C`, for which the compound was called inactive. With `c1coc(-c2nc3ccccc3[nH]2)c1`, the result was inactive. As for `O=C(Nc1ccccc1)N(Cc1ccc(Cl)cc1)C1CCCC1`, the outcome was inactive. With `CCCSP(=O)(OCC)Oc1ccc(Br)cc1Cl` (stereo not given), the compound was classed as inactive. Next, `NC(=S)C(N)=S`: “inactive”; `CCCCOC(=O)[C@@H](C)Oc1ccc(Oc2ccc(C#N)cc2F)cc1`: “inactive”. For `CC1(C)COP(Oc2ccccc2)OC1` the value was “inactive”.

In the case of `Oc1c(Cl)cccc1Cl`, the compound was classed as inactive. For `c1cc[c]([Hg][c]2ccccc2)cc1` the value was “inactive”.

As for `CC(=O)CCc1ccc2c(c1)OCO2`, the result was inactive. Next, `CC(=O)[C@H]1CC[C@H]2[C@@H]3CC[C@H]4C[C@H](O)CC[C@]4(C)[C@H]3C(=O)C[C@]12C`: “inactive”. Consider `CNC(=O)Oc1ccccc1C1OCCO1`, for which the call was inactive. As for `NC1=NC(=O)C(c2ccccc2)O1` (stereo not given), the result was inactive.

Turning to `O=C(Nc1ccccc1)c1ccccc1I`, the compound was called inactive. Next, `CCC/C(=N\OCC)C1=C(O)CC(CC(C)SCC)CC1=O` (stereo not given): “inactive”; `CNC(=O)Oc1cccc(C(C)C)c1`: “inactive”; `CN1CCC(N(Cc2ccccc2)c2ccccc2)CC1`: “inactive”.

With `CCC(=O)c1ccccc1`, the compound was classed as inactive.

On to `CNCC(=O)c1ccc(O)c(O)c1`, for which the compound was classed as inactive. For `OC(c1ccc(F)cc1)(c1cncnc1)c1ccccc1Cl` (stereo not given), the call was inactive.

Turning to `c1ccc(N2CCNCC2)cc1`, the outcome was inactive. Consider `N#CC(CCc1ccc(Cl)cc1)(Cn1cncn1)c1ccccc1` (stereo not given), for which the compound was called inactive.

In the case of `CCOP(=S)(OCC)Oc1nc(Cl)n(C(C)C)n1`, the result was inactive. For `O=[N+]([O-])c1cccc2cccnc12` the value was “inactive”. For `C=CC1CC=CCC1` (stereo not given) the value was “inactive”.
